From PubChem
ATXN viability – cell viability loss in ATXN counter-screen; 0.49% of 400,000 active; S2 cells (HEK-293 line with an ATXN2-luciferase reporter) viability, CellTiter-Fluor protease fluorescence, 24 h; Potency, µM (titrated, usually from 56.7 µM), hits mostly cytotoxic; also: nearly all actives have a fitted effect of over 40% in size
TGFb inhibitor – inhibitors of TGF-b signaling; 1.2% of 410,000 active; Potency, µM (doses to about 46.1 µM), for inactives: at the top dose activity, negative = inhibition, usual class: inhibitors; HepG2 CAGA-GFP TGF-b/SMAD3 reporter, GFP fluorescence, 18 h; TGF-beta stimulated, 500 pg/mL final; also: % is scaled to controls: 0 for no effect and ±100 for the full control effect; nearly all actives have a fitted effect of over 65% in size
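Inhibition of TGF-beta-driven CAGA-GFP reporter expression in HEPG2 cells is measured by cellular GFP fluorescence after 18 h stimulation with 500 pg/mL recombinant TGF-beta in 1% FBS medium at 37 degrees C.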
ATXN2 expr inh – inhibitors of ATXN2 expression | 0.72% of 360,000 active | AID 1745845 | Potency, µM (series often up to 57 µM), for inactives: at the top dose activity change, negative = inhibition, actives largely listed as inhibitors | HEK-293 ATXN2-luciferase reporter, luminescence, 24 h; also: % is scaled to controls: 0 for no effect and ±100 for the full control effect; nearly all actives have a fitted effect of over 55% in size
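qHTS (up to 57 uM final) was run with 24 h compound exposure of reporter cells at 37 °C. Each well was multiplexed: SteadyGlo luminescence measured ATXN2-luciferase expression after a fluorogenic Gly-Phe-AFC viability readout (25 uM final).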
HepG2 tox-1 – HepG2 cytotoxicity, counter-screen for TGF-b inhibitors; HepG2 CAGA-GFP viability, ATP luminescence, 18 h; Potency, µM (highest dose often 46.1 µM), without a hit: at the top dose activity change, negative = cytotoxicity, most hits filed as cytotoxic; 0.76% of 410,000 active
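HepG2 CAGA-GFP cells (1000/well, DMEM with 1% FBS) received compound, then TGF-beta at 500 pg/mL final, and were incubated 18 hours at 37 degrees C. Viability was read by CellTiter-Glo luminescence. Media-only wells were set as complete cell-killing and DMSO as no toxicity.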
TGFb CAGA inh – TGF-b pathway inhibition, cherry-pick retest. shares compounds with TGFb inhibitor. HepG2 CAGA-GFP TGF-b reporter, GFP fluorescence, 18 h; cells stimulated with TGF-beta, 500 pg/mL. Potency, µM (highest dose often 46.1 µM), inactives show at the highest dose activity, negative = inhibition, hits mostly inhibitors. 63% of 1,600 active. AID 720534; also: % is scaled to controls: 0 for no effect and ±100 for the full control effect; nearly all actives have a fitted effect of over 65% in size
HepG2 tox-2 – toxic to HepG2 cells in TGF-b counterscreen; shares compounds with TGFb inhibitor; HepG2 CAGA-GFP viability, ATP luminescence, 18 h; cells stimulated with TGF-beta, 500 pg/mL; Potency, µM (titrated, usually from 46.1 µM), without a hit: at the top dose activity, negative = cytotoxicity, hits mostly inhibitors; 27% of 1,600 active; AID 720535; also: % is scaled to controls: 0 for no effect and ±100 for the full control effect; nearly all actives have a fitted effect of over 70% in size
TGFb CCL64 inh – TGF-b inhibition, CCL64 orthogonal assay; shares compounds with TGFb inhibitor; Potency, µM (doses to about 46.1 µM), without a hit: at the top dose activity, negative = inhibition, usual class: inhibitors; 41% of 1,600 active; CCL64 CAGA-GFP reporter, TGF-b stimulated, GFP fluorescence, 18 h; also: nearly all actives have a fitted effect of over 65% in size
COP TGFb inh – validation of TGF-b inhibitors in HepG2 COP promoter reporter | shares compounds with TGFb inhibitor | HepG2 COP-GFP TGF-b reporter, GFP fluorescence, 18 h; cells stimulated by added recombinant TGF-beta | Potency, µM (highest dose often 46.1 µM), for the others: top-dose activity, negative = inhibition, most hits filed as inhibitors | 3% of 1,600 active | AID 720537; also: nearly all actives have a fitted effect of over 70% in size
Active calls of the source: *; i = inactive; ? = inconclusive; . = no result shown. Compounds with a hit are over-represented: about 2.3% of the library has one in this group of screens. Calls follow the shape of the dose curve; as a rule, active = well fitted curve in the direction sought with a large enough effect; inconclusive = small, poorly fitted or top-dose-only effect, or another doubt; inactive = no such curve, though single readings can be large; an effect the other way counts as inactive or inconclusive. Potency is read from the fitted curve at half-maximal effect.

SMILES | ATXN viability | TGFb inhibitor | ATXN2 expr inh | HepG2 tox-1 | TGFb CAGA inh | HepG2 tox-2 | TGFb CCL64 inh | COP TGFb inh
Cc1ccc(-c2csc(C(C)(O)c3cccc(F)c3)n2)cc1C (stereo not drawn) | i | ? | -16% | -98% | . | . | . | .
CN(C)c1ccc(C=O)cc1[N+](=O)[O-] | . | -15% | . | -37% | . | . | . | .
COc1ccc(C)cc1NC(=O)c1ccccc1NS(=O)(=O)c1ccc(Cl)s1 | i | 5µM* | . | -53% | 12µM* | ? | 6.5µM* | 45%
NC(=O)[C@H]1CC2(CC(c3cccc(NC(=O)COc4ccc(Cl)cc4)c3)=NO2)CN1C(=O)c1ccc(Cl)cc1 (stereo partly drawn) | ? | 18µM* | ? | -4% | 18µM* | -29% | 18µM* | 22%
CCCCN(CC)C(=O)CSc1nc2n[nH]c(C)c2c(=N)n1-c1cccc(C)c1 | ? | 7.1µM* | . | -30% | ? | -18% | ? | 11%
FC(F)Oc1ccc(NC(=S)NCc2ccccc2)cc1Cl | i | ? | ? | -49% | . | . | . | .
O=C(Nc1ccc(Cl)cc1)/C(=C/c1cccc(O)c1)c1nc2ccccc2s1 | . | 2.8µM* | 8.9µM* | -82% | 8.2µM* | 13µM* | 4.1µM* | -16%
Cc1cc2c(c(-c3ccc4nc(C)ccc4c3)c1)OC(CNC(=O)Cc1ccn(C)c1)C2 (stereo not drawn) | i | . | . | . | . | . | . | .
COc1ccc(N2CCCC2)c(NC(=O)c2ccc([N+](=O)[O-])o2)c1 | ? | 5.6µM* | -39% | -41% | ? | ? | ? | 9%
COc1ccccc1NC(=O)c1ccc([N+](=O)[O-])o1 | i | 2.8µM* | -24% | 13µM* | ? | ? | ? | 25%
CN(C)c1nc(N)nc(CSc2nnnn2-c2ccc(F)cc2)n1 | i | -22% | -2% | 1% | . | . | . | .
CC(=O)Nc1nc(C)c(-c2csc(Nc3cccc([N+](=O)[O-])c3)n2)s1 | i | ? | ? | -41% | -3% | ? | ? | 44%
Cc1ccc(NC(=O)Cc2ccccc2F)cc1S(=O)(=O)N1CCCCCC1 | ? | 11µM* | -25% | -30% | 8.2µM* | ? | -23% | 16%
COc1cc(/C=C/c2ccc3ccccc3n2)cc(OC)c1OC | . | -13% | . | -27% | . | . | . | .
CC(C)(C)n1ncc2c(=O)n(Cc3cccc(Cl)c3Cl)cnc21 | . | 5% | . | -6% | . | . | . | .
Cc1ccc(C2C(C#N)=C(N)Oc3cc4c(cc32)OCO4)cc1 (stereo not drawn) | i | -12% | 1% | -2% | . | . | . | .
CC1(C)Cc2c(cnn2-c2ccccc2)C(=O)/C1=N\NC(=O)c1ccccc1N | i | -20% | 0% | -5% | . | . | . | .
C[C@@H]1CCCCO[C@@H](CN(C)Cc2ccc(Cl)c(Cl)c2)[C@@H](C)CN([C@H](C)CO)C(=O)c2cc(NC(=O)CCC(F)(F)F)ccc2O1 | ? | ? | ? | -25% | . | . | . | .
